# Results as given in PubChem BioAssay (Tox21).
# Inconclusive results are not listed. Entries that show only a call come without a potency. A number with no mark means an inactive call. Activity calls are given as the source filed them. Unless noted, the call rests on the fitted dose curve; in most records, active means well fitted curve in the direction sought with a large enough effect in the repeat runs; inconclusive means weak or mixed curves; inactive means no such curve, though single readings can be large; an effect the other way counts as inactive or inconclusive.
# What was measured:
# [1] = qHTS assay to identify small molecule antagonists of the estrogen related receptor (ERR) signaling pathway from Tox21 library - cell viability counter screen (AID 1224834); further: nearly all actives have a fitted effect of over 30% in size
# In short: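 Cytotoxicity of test substances is gauged in the same ERR cells used for the antagonist screen, after 17.5 h of compound treatment at 37 C, by CellTiter-Fluor fluorescence measured after 30 min.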
# [2] = target: Luciferin 4-monooxygenase (Photinus pyralis) (UniProt P08659); assay: qHTS assay to identify small molecule inhibitors of firefly luciferase (AID 1224835); further: nearly all actives have a fitted effect of over 25% in size; further: potency means the concentration at half of the fitted maximal effect; on activity change, negative = inhibition: series mostly up to about 120 µM
# Sequence of Luciferin 4-monooxygenase (Photinus pyralis) (P08659 whole entry, looked up): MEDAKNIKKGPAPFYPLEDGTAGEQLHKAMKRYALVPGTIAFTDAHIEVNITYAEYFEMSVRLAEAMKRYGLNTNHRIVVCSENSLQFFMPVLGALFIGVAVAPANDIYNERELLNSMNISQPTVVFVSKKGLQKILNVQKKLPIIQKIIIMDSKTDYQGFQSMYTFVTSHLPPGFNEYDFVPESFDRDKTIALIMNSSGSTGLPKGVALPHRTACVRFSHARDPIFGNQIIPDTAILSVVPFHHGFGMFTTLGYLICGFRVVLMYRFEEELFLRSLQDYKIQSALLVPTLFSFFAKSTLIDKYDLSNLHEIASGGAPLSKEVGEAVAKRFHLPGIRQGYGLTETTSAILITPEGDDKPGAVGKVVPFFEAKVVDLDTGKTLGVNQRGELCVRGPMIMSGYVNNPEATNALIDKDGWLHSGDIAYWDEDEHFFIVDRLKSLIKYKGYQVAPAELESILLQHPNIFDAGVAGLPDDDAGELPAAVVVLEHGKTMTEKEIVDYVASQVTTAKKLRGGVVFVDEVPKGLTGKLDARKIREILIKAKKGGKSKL
# In short: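 Inhibition of purified Photinus luciferase is measured by luminescence. Substrate levels (D-luciferin, ATP) sit at their KM values. Each compound is tested in a concentration series.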
# [3] = qHTS assay to identify small molecule agonists of the constitutive androstane receptor (CAR) signaling pathway - cell viability counter screen (AID 1224836); further: series mostly up to about 92 µM; nearly all actives have a fitted effect of over 45% in size
# In short: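 23 h treatment, 37 C, 5% CO2. Cell line: HepG2 stably expressing hCAR with a CYP2B6-2.2kb construct. Co-treatment: PK11195, 0.75 uM final. Read-out: CellTiter-Fluor fluorescence intensity.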
# [4] = qHTS assay to identify small molecule antagonists of the constitutive androstane receptor (CAR) signaling pathway - cell viability counter screen (AID 1224837); further: series mostly up to about 92 µM; nearly all actives have a fitted effect of over 45% in size
# In short: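 Multiplexed cytotoxicity read-out for the CAR antagonist screen: double-stable HepG2-CYP2B6-hCAR cells co-treated with 50 nM CITCO (final) and compound over 15 concentrations, incubated 23 hr, then assessed by CellTiter-Fluor fluorescence.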
# [5] = qHTS assay to identify small molecule antagonists of the estrogen related receptor signaling pathway with the pleiotropic PPARgamma coactivator (PGC) from Tox21 10K library - cell viability counter screen (AID 1224840; active means well fitted cell-killing curve with a large enough effect in the repeat runs, not every such curve was filed as active; further: nearly all actives have a fitted effect of over 40% in size)
# In short: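 Step one, plate 2,000 PGC/ERR cells per well; step two, incubate 6 h at 37 C/5% CO2; step three, pin-transfer compounds; step four, incubate 17.5 h; step five, add CellTiter-Fluor and read fluorescence after 30 min.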
# [6] = qHTS assay to identify small molecule antagonists of the estrogen related receptor signaling pathway with the pleiotropic PPARgamma coactivator (PGC) from Tox21 10K library (AID 1224841; call rule not given here; further: series mostly up to about 92 µM; actives are mostly falling curves and most rising ones were filed inactive; nearly all actives have a fitted effect of over 50% in size)
# In short: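 Antagonism in this quantitative HTS is taken from loss of luciferase signal in PGC/ERR cells. Cells (2,000/well) are treated with compounds in DMSO after a 6 h settling period and read by One-Glo luminescence after 18 h.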
# [7] = qHTS assay to identify small molecule agonists of the estrogen related receptor signaling pathway with the pleiotropic PPARgamma coactivator (PGC) from Tox21 10K library (AID 1224842); further: nearly all actives have a fitted effect of over 15% in size
# In short: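 Luminescence from One-Glo (30 min, room temperature) measured after PGC/ERR cells had 18 h at 37 C with pinned compound (23 nL in DMSO). Cells had been seeded at 2,000 per well and pre-incubated 6 h.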
# [8] = target: Nuclear receptor subfamily 1 group I member 3 (Homo sapiens) (UniProt Q14994); assay: qHTS assay to identify small molecule antagonists of the constitutive androstane receptor (CAR) signaling pathway (AID 1224838); further: nearly all actives have a fitted effect of over 40% in size
# Sequence of Nuclear receptor subfamily 1 group I member 3 (Homo sapiens) (Q14994 whole entry, looked up): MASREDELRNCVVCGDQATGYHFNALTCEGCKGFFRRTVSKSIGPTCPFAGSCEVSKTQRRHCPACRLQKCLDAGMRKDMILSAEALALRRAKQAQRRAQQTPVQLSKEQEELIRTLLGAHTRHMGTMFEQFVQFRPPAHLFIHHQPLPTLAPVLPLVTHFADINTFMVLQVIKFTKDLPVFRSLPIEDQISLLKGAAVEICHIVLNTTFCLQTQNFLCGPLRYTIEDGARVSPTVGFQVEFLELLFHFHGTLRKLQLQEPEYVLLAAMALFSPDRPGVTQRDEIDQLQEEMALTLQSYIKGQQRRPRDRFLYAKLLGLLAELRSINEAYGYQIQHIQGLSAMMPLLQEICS
# In short: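 Compounds were titrated across 15 concentrations onto HepG2 cells double-stably expressing hCAR and a CYP2B6-2.2kb reporter, together with 50 nM CITCO (final). After 24 h at 37 C, luciferase activity was measured by luminescence.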
# [9] = target: Nuclear receptor subfamily 1 group I member 3 (Homo sapiens) (UniProt Q14994); assay: qHTS assay to identify small molecule agonists of the constitutive androstane receptor (CAR) signaling pathway (AID 1224839); further: nearly all actives have a fitted effect of over 15% in size; further: potency means the concentration at half of the fitted maximal effect
# In short: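 Compounds tested at 15 concentrations on HepG2 cells stably harbouring hCAR and CYP2B6-2.2kb reporter constructs, co-treated with PK11195 (0.75 uM final), 24 h at 37 C; luminescent reporter signal quantified.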
smiles,measurement,setting,value
CCOC(=O)c1ncn2c1CN(C)C(=O)c1c(I)cccc1-2,Potency,[1],inactive
same,Potency,[2],inactive
same,Potency,[3],inactive
same,Potency,[4],inactive
same,Potency,[5],inactive
CC(=O)CN(CC(C)=O)N=O,Potency,[1],inactive
same,Potency,[2],inactive
same,Potency,[3],inactive
same,Potency,[4],inactive
same,Potency,[5],inactive
same,Potency,[6],inactive
same,Potency,[7],inactive
C=C1C[C@@H]2[C@H](CC[C@]3(C)C(=O)CC[C@@H]23)[C@@]2(C)C=CC(=O)C=C12,Potency,[1],inactive
same,Potency,[2],inactive
same,Potency,[3],inactive
same,Potency,[4],inactive
same,Potency,[8],inactive
same,Potency,[5],inactive
same,Potency,[6],inactive
same,Potency,[7],inactive
N#CN=C1SCCN1Cc1ccc(Cl)nc1,Potency,[1],inactive
same,Potency,[2],inactive
same,Potency,[3],inactive
same,Potency,[4],inactive
same,Potency,[5],inactive
same,Potency,[6],inactive
same,Potency,[7],inactive
C=CC1(C)OC(=O)N(c2cc(Cl)cc(Cl)c2)C1=O (stereo not drawn),Potency,[1],inactive
same,Potency,[2],inactive
same,Potency,[3],inactive
same,Potency,[4],inactive
same,Potency,[5],inactive
Clc1cc2c(cc1Cl)Oc1cc(Cl)c(Cl)cc1O2,"viability change, negative = cytotoxic",[1],-2.52% [at 0.349 µM]
same,"activity change, negative = inhibition",[2],-7.47% [at 0.435 µM]
same,"viability change, negative = cytotoxic",[3],-0.641% [at 0.349 µM]
same,"activity, negative = inhibition",[8],103% [at 0.349 µM]
CNC(=O)O/N=C(/CSC)C(C)(C)C,Potency,[1],inactive
same,Potency,[2],inactive
same,Potency,[3],inactive
same,Potency,[4],inactive
same,Potency,[8],inactive
same,Potency,[5],inactive
COc1cccc([C@@]2(O)CCCC[C@@H]2CN(C)C)c1,Potency,[1],inactive
same,Potency,[2],inactive
same,Potency,[3],inactive
same,Potency,[4],inactive
same,Potency,[5],inactive
same,Potency,[6],inactive
same,Potency,[7],inactive
CC(=NC#N)N(C)Cc1ccc(Cl)nc1,Potency,[1],inactive
same,Potency,[2],inactive
same,Potency,[3],inactive
same,Potency,[4],inactive
same,Potency,[5],inactive
CC(C)(C)NC[C@H](O)c1ccc(O)cc1Cl,Potency,[1],inactive
same,Potency,[2],inactive
same,Potency,[3],inactive
same,Potency,[4],inactive
same,Potency,[5],inactive
same,Potency,[6],inactive
same,Potency,[7],inactive
CN=CNc1ccc(C)cc1C,Potency,[1],inactive
same,Potency,[2],inactive
same,Potency,[3],inactive
same,Potency,[4],inactive
same,Potency,[5],inactive
same,Potency,[6],inactive
same,Potency,[7],inactive
CC(C)(O)C(Cl)(Cl)Cl,Potency,[1],inactive
same,Potency,[2],inactive
same,Potency,[3],inactive
same,Potency,[4],inactive
same,Potency,[5],inactive
COC1=CC(=O)O[C@@H](/C=C/c2ccccc2)C1,Potency,[1],inactive
same,Potency,[2],inactive
same,Potency,[3],inactive
same,Potency,[4],inactive
same,Potency,[5],inactive
same,Potency,[6],inactive
CN(C)CCN(C)C,Potency,[1],inactive
same,Potency,[2],inactive
same,Potency,[3],inactive
same,Potency,[4],inactive
same,Potency,[5],inactive
same,Potency,[6],inactive
same,Potency,[7],inactive
NC(=O)OCCCc1ccccc1,Potency,[1],inactive
same,Potency,[2],inactive
same,Potency,[3],inactive
same,Potency,[4],inactive
same,Potency,[5],inactive
CCC1(c2ccccc2)CCC(=O)NC1=O (stereo not drawn),Potency,[1],inactive
same,Potency,[2],inactive
same,Potency,[3],inactive
same,Potency,[4],inactive
same,Potency,[5],inactive
Cc1cccc2sc3nncn3c12,Potency,[1],inactive
same,Potency,[2],inactive
same,Potency,[3],inactive
same,Potency,[4],inactive
same,Potency,[8],inactive
same,Potency,[5],inactive
ClCOCCl,Potency,[1],inactive
same,Potency,[2],inactive
same,Potency,[3],inactive
same,Potency,[4],inactive
same,Potency,[5],inactive
CCOC(=O)N(C)N=O,Potency,[1],inactive
same,Potency,[2],inactive
same,Potency,[3],inactive
same,Potency,[4],inactive
same,Potency,[5],inactive
same,Potency,[6],inactive
same,Potency,[7],inactive
COc1ccc2c(C(=O)c3ccc(Cl)cc3)c(C)n(CC(=O)O)c2c1,Potency,[1],inactive
same,Potency,[2],inactive
same,Potency,[3],inactive
same,Potency,[9],inactive
same,Potency,[5],inactive
CC(C)(C1CCC(O)CC1)C1CCC(O)CC1 (stereo not drawn),Potency,[1],inactive
same,Potency,[2],inactive
same,Potency,[4],inactive
same,Potency,[8],inactive
same,Potency,[9],19.3 µM (active)
same,Potency,[5],inactive
O=P(O)(O)c1ccccc1,Potency,[1],inactive
same,Potency,[2],inactive
same,Potency,[4],inactive
same,Potency,[8],inactive
same,Potency,[9],inactive
same,Potency,[5],inactive
O=[N+]([O-])CCO,Potency,[1],inactive
same,Potency,[2],inactive
same,Potency,[3],inactive
same,Potency,[8],inactive
same,Potency,[9],inactive
same,Potency,[6],inactive
same,Potency,[7],inactive
CN(CCO)CCO,Potency,[1],inactive
same,Potency,[2],inactive
same,Potency,[3],inactive
same,Potency,[8],inactive
same,Potency,[9],inactive
same,Potency,[5],inactive
ClC(Cl)(Cl)Cl,Potency,[1],inactive
same,Potency,[2],inactive
same,Potency,[3],inactive
same,Potency,[8],inactive
same,Potency,[9],inactive
same,Potency,[5],inactive
same,Potency,[6],inactive
same,Potency,[7],inactive
NNCc1ccccc1,Potency,[1],inactive
same,Potency,[2],10.2 µM (active)
same,Potency,[4],inactive
same,Potency,[8],inactive
same,Potency,[9],62.3 µM (active)
same,Potency,[5],inactive
CC(C)[C@]12CC(=O)[C@H](C)[C@H]1C2,Potency,[1],inactive
same,Potency,[2],inactive
same,Potency,[4],inactive
COP(=O)(OC)O/C(C)=C/C(=O)N(C)C,Potency,[1],inactive
same,Potency,[2],inactive
same,Potency,[3],inactive
same,Potency,[6],inactive
same,Potency,[7],inactive
C=CCC1(C(C)CC)C(=O)NC(=O)NC1=O (stereo not drawn),Potency,[1],inactive
same,Potency,[2],inactive
same,Potency,[3],inactive
same,Potency,[8],inactive
same,Potency,[9],inactive
same,Potency,[5],inactive
CCC(C)(C#N)N=NC(C)(C#N)CC (stereo not drawn),Potency,[1],inactive
same,Potency,[2],inactive
same,Potency,[4],inactive
same,Potency,[8],inactive
same,Potency,[9],inactive
same,Potency,[5],inactive
same,Potency,[6],inactive
same,Potency,[7],inactive
O=C(Cl)CCl,Potency,[1],inactive
same,Potency,[2],inactive
same,Potency,[4],inactive
same,Potency,[8],inactive
same,Potency,[9],inactive
same,Potency,[5],inactive
CCOP(=S)(OCC)Oc1ccc(Cl)cc1Cl,Potency,[1],inactive
same,Potency,[2],inactive
same,Potency,[3],inactive
same,Potency,[8],inactive
same,Potency,[9],27.3 µM (active)
same,Potency,[5],inactive
C[C@H](CN1CCOCC1)C(C(=O)N1CCCC1)(c1ccccc1)c1ccccc1,Potency,[1],inactive
same,Potency,[2],inactive
same,Potency,[3],inactive
same,Potency,[5],inactive
same,Potency,[7],inactive
CCN[C@@H](C)Cc1cccc(C(F)(F)F)c1,Potency,[1],inactive
same,Potency,[2],inactive
same,Potency,[4],inactive
same,Potency,[8],inactive
same,Potency,[9],inactive
same,Potency,[5],inactive
